Values joined by “and” are separate entries in the source; they are usually repeats but may differ in a detail not shown here. Equal values may be shown once. Results filed as inconclusive are left out. Some compounds were tested as several samples or in several runs, with calls that do not always agree. Active and inactive are the calls of the source. How the source made its calls, unless noted: active means hit-call score of the fitted dose curve at least 0.9, where 1 is the maximum; inactive means score below 0.9.
Key:
[1] = CCTE_Shafer_MEA_acute_burst_percentage_std: CCTE's Neural Acute Assay for Standard Deviation of Burst Percentage, Shafer Lab (AID 2284018);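 further: fitted in the negative direction so actives lower burst percentage SD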
Outline: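 Value is percent change from baseline in the across-electrode SD of spikes-in-bursts percentage, wells with >/= 10 active electrodes. Acute 40-min exposure to 0.03-40 uM on DIV 13 or 15 rat cortical cultures, recorded at 37 C after 40-min baseline.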

[2] = CCTE_Shafer_MEA_acute_per_network_burst_spike_number_mean: CCTE's Neural Acute Assay for Average Number of Spikes in a Network Burst, Shafer Lab (AID 2284019);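 on AC50: curve fitted for loss of signal so actives reduce spikes per network burst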
Outline: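 Read-out is mean spike count per network burst, taken as percent change between a 40-min pre-exposure and a 40-min post-exposure recording per well. Rat primary cortical neurons on MEAs at 37 C, DIV 13 or 15; compounds at 0.03-40 uM.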

[3] = CCTE_Shafer_MEA_acute_per_network_burst_spike_number_std: CCTE's Neural Acute Assay for Standard Deviation of Number of Spikes in a Network Burst, Shafer Lab (AID 2284020);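 further: fitted for decrease in spike-number SD versus DMSO so actives lower it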
Outline: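 Spontaneous network activity of primary rat cortical neurons is recorded extracellularly before and after a 40-min compound exposure (0.03-40 uM) at 37 C. The endpoint is the well's percent change in burst spike-number SD.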

[4] = CCTE_Shafer_MEA_acute_per_network_burst_electrodes_number_mean: CCTE's Neural Acute Assay for Mean Number of Electrodes in a Network Burst, Shafer Lab (AID 2284021);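 further: curves fitted for decreases only so hits reduce electrodes per burst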
Outline: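 Rat primary cortical neurons on 48-well MEAs, DIV 13 or 15, were treated at 0.03-40 uM. Spikes were detected at 8x rms noise and recorded at 37 C. The mean electrodes per network burst in a 40 min exposure recording was expressed as percent change from a 40 min baseline.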

[5] = CCTE_Shafer_MEA_acute_network_burst_percentage: CCTE's Neural Acute Assay for Percentage of Network Bursts, Shafer Lab (AID 2284022);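 further: curves fitted for loss so actives lower network burst percentage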
Outline: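 Rat primary cortical neuron networks on 48-well MEA plates, DIV 13 or 15, treated acutely with compound (0.03-40 uM, at least three wells). Percent of spikes within network bursts compared between 40-min recordings before and during exposure at 37 C, expressed as percent change.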

[6] = CCTE_Shafer_MEA_acute_cross_correlation_area: CCTE's Neural Acute Assay for Area of Cross Correlation, Shafer Lab (AID 2284024);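 further: curves fitted for loss of cross-correlation area so actives lower synchrony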
Outline: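 Rat primary cortical neurons on 48-well MEA, DIV 13 or 15; compounds 0.03-40 uM. Baseline and post-exposure 40 min recordings at 37 C; percent change in area under pooled inter-electrode cross-correlation near zero lag, relative to DMSO.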

[7] = CCTE_Shafer_MEA_acute_cross_correlation_HWHM: CCTE's Neural Acute Assay for Cross Correlation at Half Width at Half Maximum, Shafer Lab (AID 2284026);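 further: percent change per well from pre-dose baseline in spike cross-correlogram half width; hits are a decrease in cross-correlogram half width relative to DMSO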;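 on outcome: spontaneous network firing of rat primary cortical neurons on multiwell microelectrode arrays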
Outline: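 Rat primary cortical neurons on 48-well MEA plates; 40-min baseline and 40-min post-exposure recordings at 37 C on DIV 13 or 15, compounds 0.03-40 uM. Spikes detected at 8x rms noise; percent change in cross-correlogram HWHM per well vs baseline.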

[8] = CCTE_Shafer_MEA_acute_synchrony_index: CCTE's Neural Acute Assay for Synchrony, Shafer Lab (AID 2284027);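 further: network synchrony index of spontaneous spiking in primary rat cortical neurons on MEAs; fitted for loss of signal so actives lower synchrony relative to DMSO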
Outline: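 Primary rat cortical neurons on 16-electrode MEA wells were recorded 40 min at baseline (DIV 13 or 15) and 40 min after compound (0.03-40 uM) at 37 C. Synchrony index (0-1) expressed as percent change from baseline, versus DMSO.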

[9] = CCTE_Shafer_MEA_dev_firing_rate_mean: CCTE's Neural Network Formation Assay for Mean Firing Rate, Shafer Lab (AID 2284031);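 on AC50: curve fitted for loss of firing so AC50 reflects decreased mean firing rate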
Outline: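 Primary rat cortical neurons on 48-well, 16-electrode MEAs (PEI-coated, laminin at plating), exposed from day 0 with compound renewed at DIV 5 and 9. Spikes recorded DIV 5, 7, 9, 12; well-mean firing rate collapsed to trapezoidal AUC, loss-of-signal vs DMSO.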

[10] = CCTE_Shafer_MEA_dev_per_burst_spike_percent: CCTE's Neural Network Formation Assay for Percent of Spikes in a Burst, Shafer Lab (AID 2284032);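 on AC50: fitted as a decrease in burst spike percentage below DMSO baseline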
Outline: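 Rat primary cortical neurons on 16-electrode MEA wells, dosed from plating day 0 for 12 days with renewal on DIV 5 and 9; spikes-in-bursts percentage averaged over bursting electrodes, collapsed as AUC across days 5, 7, 9, 12; loss direction versus DMSO.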

[11] = CCTE_Deisenroth_AIME_384WELL_CTox_Inactive: Cytotoxicity Assessment (CTOX) in CCTE's 384-well Estrogen Receptor Transactivation Assay without AIME metabolic competence (metabolism negative), Deisenroth Lab (AID 2284039; active means hit-call score of the fitted dose curve at least 0.9, where 1 is the maximum;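 further: cell viability via live-cell protease substrate cleaved to fluorescent probe; cells exposed 24 h to medium preincubated 2 h with alginate-water beads without S9; loss of fluorescence signal means loss of viability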)
Outline: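 Metabolism-negative arm: chemicals (10-point, 0.002 - 200 uM) preincubated 2 h with alginate-water lids, medium moved onto VM7Luc4E2 cells for 24 h. Fluorescent live-cell protease readout; bidirectional curve fit.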

[12] = CCTE_Shafer_MEA_dev_active_electrodes_number: CCTE's Neural Network Formation Assay for Number of Active Electrodes, Shafer Lab (AID 2284040; active means hit-call score of the fitted dose curve at least 0.9, where 1 is the maximum;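 on AC50: potency for loss of active electrodes versus DMSO so lower counts are hits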)
Outline: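 Rat cortical primary cultures, 1.5 x 10^5 cells/well, PEI-coated MEA, laminin drop. Continuous exposure DIV 0–12; full media/compound change DIV 5, 9. Readout: electrodes with mean firing ≥5 spikes/min; AUC across days; loss vs DMSO.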

[13] = CCTE_Shafer_MEA_dev_burst_rate: CCTE's Neural Network Formation Assay for Burst Rate, Shafer Lab (AID 2284042);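 on AC50: potency for loss of burst rate below DMSO control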
Outline: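 Cells plated, treated day 0; recorded DIV 5, 7, 9, 12; fed and re-treated DIV 5, 9. Endpoint: bursts per recording time, active-electrode well mean, trapezoidal AUC, fitted in decreasing direction against DMSO baseline.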

[14] = CCTE_Shafer_MEA_dev_bursting_electrodes_number: CCTE's Neural Network Formation Assay for Number of Bursting Electrodes, Shafer Lab (AID 2284043; active means hit-call score of the fitted dose curve at least 0.9, where 1 is the maximum;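 on AC50: potency is for loss of bursting electrodes relative to DMSO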)
Outline: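 Read-out is the per-well number of electrodes bursting at least once every 2 minutes, recorded on days 5, 7, 9 and 12 and collapsed by trapezoidal area under the curve. Cultures were primary rat cortical neurons on MEA plates, treated continuously from plating.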

[15] = CCTE_Shafer_MEA_dev_per_burst_interspike_interval: CCTE's Neural Network Formation Assay for Burst Interspike Interval, Shafer Lab (AID 2284044);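 further: mean spike spacing inside bursts as AUC over recordings on days 5 7 9 12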;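 on AC50: potency for a decrease of within-burst interspike interval below DMSO level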
Outline: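 Primary rat cortical neurons on 48-well MEA plates, exposed from day 0 through day 12, treatment renewed at DIV 5 and 9. Within-burst interspike interval recorded days 5, 7, 9, 12, well-averaged, summarised as AUC; negative fit versus DMSO.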

[16] = CCTE_Shafer_MEA_dev_burst_duration_mean: CCTE's Neural Network Formation Assay for Mean Burst Duration, Shafer Lab (AID 2284045);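 on AC50: curve fitted for loss meaning shorter burst duration than DMSO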
Outline: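 Read-out: average first-to-last-spike interval within single-electrode bursts, averaged over bursting electrodes per well, then summarised as area under the curve across days 5, 7, 9 and 12. Developing rat cortical networks were exposed from day 0.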

[17] = CCTE_Shafer_MEA_dev_interburst_interval_mean: CCTE's Neural Network Formation Assay for Mean Interburst Interval, Shafer Lab (AID 2284046);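 further: well-mean interburst interval of bursting electrodes as AUC over four recording days; curve fitted for decrease in interburst interval relative to DMSO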
Outline: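 Developing rat cortical networks on 48-well MEAs receive compound from the day of plating. Burst intervals from each active electrode are averaged per well, and AUC over the recording days is fitted in the negative direction against DMSO.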

[18] = CCTE_Deisenroth_AIME_384WELL_CTox_Active: Cytotoxicity Assessment (CTOX) in CCTE's 384-well Estrogen Receptor Transactivation Assay with AIME metabolic competence (metabolism positive), Deisenroth Lab (AID 2284037; active means hit-call score of the fitted dose curve at least 0.9, where 1 is the maximum;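 further: chemicals first conditioned 2 h by alginate-bound induced rat liver S9 before cells; activity means signal loss indicating cell death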)
Outline: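 Cytotoxicity in VM7Luc4E2 breast cells, 24 hour, measured as protease-substrate fluorescence loss, after 2-hour metabolic conditioning with induced rat hepatic S9 in alginate microspheres. Concentrations 0.002 - 200 uM, 10 points, bidirectional fitting.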

[19] = target: Estrogen receptor (Homo sapiens) (UniProt P03372); assay: CCTE_Deisenroth_AIME_384WELL_LUC_Shift: CCTE's 384-well Estrogen Receptor Transactivation Assay with AIME metabolic competence data shift (ERTA luciferase; difference in metabolism positive and negative), Deisenroth Lab (AID 2284041);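 further: shift is response with S9 minus without S9 so positive means metabolism raised ER signal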
Outline: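 Test chemicals (0.002–200 uM, 10-point) were pre-incubated 2 h with alginate microspheres containing phenobarbital/beta-naphthoflavone-induced male Sprague Dawley rat liver S9 or water, then medium was transferred to VM7Luc4E2 cells for 24 h luciferase readout; shift = S9-positive minus S9-negative normalized response.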

[20] = target: Estrogen receptor (Homo sapiens) (UniProt P03372); assay: CCTE_Deisenroth_AIME_384WELL_LUC_Active: CCTE's 384-well Estrogen Receptor Transactivation Assay with AIME metabolic competence (ERTA luciferase; metabolism positive), Deisenroth Lab (AID 2284030; active means hit-call score of the fitted dose curve at least 0.9, where 1 is the maximum)
Outline: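 Chemicals (10-point, 0.002-200 uM) were first incubated 2 hours with alginate-immobilized induced male Sprague Dawley rat liver S9. The conditioned medium was then applied to VM7Luc4E2 cells for 24 hours, with ER luciferase induction read by luminescence relative to 17beta-estradiol.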

Sequence of Estrogen receptor (Homo sapiens) (P03372 whole entry, looked up): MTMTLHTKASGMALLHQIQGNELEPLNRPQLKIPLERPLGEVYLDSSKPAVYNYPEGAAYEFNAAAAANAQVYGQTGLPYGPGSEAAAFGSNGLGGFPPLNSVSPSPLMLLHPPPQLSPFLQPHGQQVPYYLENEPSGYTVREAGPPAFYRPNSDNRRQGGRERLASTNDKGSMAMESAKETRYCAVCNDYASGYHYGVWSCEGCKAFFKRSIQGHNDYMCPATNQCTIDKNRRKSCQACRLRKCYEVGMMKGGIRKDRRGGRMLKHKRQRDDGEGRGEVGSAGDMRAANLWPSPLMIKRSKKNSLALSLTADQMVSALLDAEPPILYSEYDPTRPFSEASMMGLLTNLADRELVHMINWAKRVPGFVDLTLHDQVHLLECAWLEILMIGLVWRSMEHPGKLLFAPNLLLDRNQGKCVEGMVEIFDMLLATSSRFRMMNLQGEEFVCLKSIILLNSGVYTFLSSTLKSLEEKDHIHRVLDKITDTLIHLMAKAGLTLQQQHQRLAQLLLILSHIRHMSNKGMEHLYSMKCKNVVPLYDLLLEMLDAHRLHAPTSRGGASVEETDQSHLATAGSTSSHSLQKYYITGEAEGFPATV

With `O=S(=O)(O)C(F)(F)C(F)(F)C(F)(F)C(F)(F)C(F)(F)C(F)(F)C(F)(F)C(F)(F)F` the outcome [1] was “inactive”, the outcome [2] was “inactive” and the outcome [3] was “inactive”. The outcome [4] was “inactive”, the outcome [5] was “inactive” and the outcome [6] was “inactive”. For the same compound, the outcome [7] was “inactive”, the outcome [8] was “inactive” and the outcome [9] was “inactive”. The AC50 [10] was 77.9 µM (active), the outcome [10] was “inactive” and the AC50 [11] was 100 µM (active). For the same compound, the AC50 [12] was 50 µM (active), the outcome [12] was “inactive” and the AC50 [13] was 3.81 µM (active). For the same compound, the outcome [13] was “inactive”, the AC50 [14] was 43.1 µM (active) and the outcome [14] was “inactive”. For the same compound, the outcome [15] was “inactive”, the outcome [16] was “inactive” and the outcome [17] was “inactive”.
For `N#CN`, the outcome [1] was “inactive”, the outcome [2] was “inactive” and the outcome [3] was “inactive”. For the same compound, the outcome [4] was “inactive”, the outcome [5] was “inactive” and the outcome [6] was “inactive”. For the same compound, the outcome [7] was “inactive” and the outcome [8] was “inactive”.
In the case of `CCOCN(C(=O)CCl)c1c(C)cccc1CC`, the outcome [18] is reported as “inactive” and the outcome [19] is reported as “inactive”.
With `O=[N+]([O-])/N=C1\NCCN1Cc1ccc(Cl)nc1` the outcome [1] was “inactive”, the outcome [2] was “inactive” and the outcome [3] was “inactive”. The outcome [4] was “inactive”, the outcome [5] was “inactive” and the outcome [6] was “inactive”. For the same compound, the outcome [7] was “inactive”, the outcome [8] was “inactive” and the outcome [9] was “inactive”. The outcome [10] was “inactive”, the outcome [12] was “inactive” and the outcome [13] was “inactive”. For the same compound, the outcome [14] was “inactive”, the outcome [15] was “inactive” and the outcome [16] was “inactive”. The outcome [17] was “inactive”.
For `CC1(C)C(C=C(Cl)Cl)C1C(=O)OC(C#N)c1ccc(F)c(Oc2ccccc2)c1` (stereo not given), the AC50 [1] was 5.28 µM (active), the outcome [1] was “inactive” and the AC50 [2] was 54.4 nM (active) and 609 nM (active). The AC50 [3] was 81.2 nM (active) and 622 nM (active), the AC50 [4] was 66.4 nM (active) and 796 nM (active) and the AC50 [5] was 171 nM (active) and 612 nM (active). The AC50 [6] was 20.3 nM (active) and 102 nM (active), the AC50 [7] was 15 µM (active) and the outcome [7] was “inactive”. For the same compound, the AC50 [8] was 117 nM (active) and 558 nM (active), the AC50 [9] was 1.15 µM (active) and 9.57 µM (active) and the outcome [9] was “inactive”. For the same compound, the AC50 [10] was 2.63 µM (active) and 27.9 µM (active) and 19.5 µM (active), the AC50 [12] was 10 µM (active) and 26.4 µM (active) and 10.4 µM (active) and the AC50 [13] was 1.07 µM (active) and 259 nM (active). For the same compound, the outcome [13] was “inactive”, the AC50 [14] was 2.28 µM (active) and 25.9 µM (active) and 9.56 µM (active) and the AC50 [15] was 10 µM (active). For the same compound, the outcome [15] was “inactive”, the AC50 [16] was 2.04 µM (active) and 8.68 µM (active) and 7.93 µM (active) and the AC50 [17] was 49.9 µM (active) and 21 µM (active). For the same compound, the outcome [17] was “inactive”.
In the case of `OCCOc1ccccc1`, the AC50 [20] is reported as 34 µM (active), the outcome [18] is reported as “inactive” and the outcome [11] is reported as “inactive”. For the same compound, the AC50 [19] was 23.8 µM (active).
For `O=C(O)COc1ccc(Cl)cc1Cl`, the outcome [9] was “inactive”, the outcome [10] was “inactive” and the outcome [11] was “inactive”. The AC50 [12] was 50 µM (active), the outcome [13] was “inactive” and the AC50 [14] was 30.9 µM (active). For the same compound, the outcome [15] was “inactive”, the outcome [16] was “inactive” and the outcome [17] was “inactive”.
With `CCCN(CCC)c1c([N+](=O)[O-])cc(C(F)(F)F)cc1[N+](=O)[O-]` the AC50 [1] was 20 µM (active), the outcome [2] was “inactive” and the outcome [3] was “inactive”. For the same compound, the AC50 [4] was 8.36 µM (active), the AC50 [5] was 20 µM (active) and the outcome [6] was “inactive”. For the same compound, the outcome [7] was “inactive”, the outcome [8] was “inactive” and the outcome [20] was “inactive”. For the same compound, the outcome [19] was “inactive”.
In the case of `N#Cc1c(Cl)c(Cl)c(Cl)c(C#N)c1Cl`, the outcome [1] is reported as “inactive”, the outcome [2] is reported as “inactive” and the outcome [3] is reported as “inactive”. The outcome [4] was “inactive”, the AC50 [5] was 7.17 µM (active) and the outcome [6] was “inactive”. For the same compound, the outcome [7] was “inactive” and the outcome [8] was “inactive”.
